Reference: PubChem BioAssay (EPA / NIEHS)
The source made the active and inactive calls. The calls were made as follows: active = hit-call score of the fitted dose curve at least 0.9, where 1 is the maximum; inactive = score below 0.9.

What follows are compounds tested on Cyclin D1 (CCND1), CCND1 (gene 595) (assay: LTEA_HepaRG_CCND1: Life Technologies and Expression Analysis (LTEA) Assay for Cyclin D1 (CCND1) using HepaRG (AID 2283451;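 as to AC50: TaqMan qRT-PCR transcript level normalised to ACTB GAPDH and POLR2A housekeeping genes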)). Settings: mRNA level, 48 h; actives raise or lower the signal.
Method: LTEA_HepaRG is a cell based, multiplexed-readout assay that uses HepaRG, a human liver cell line, with measurements taken at 48 hours after chemical dosing on a 96-well plate.LTEA_HepaRG_CCND1 is one of 102 assay component(s) measured in the LTEA HepaRG cell culture assay. It is a marker of Cell proliferation, survival, death.Data from the assay component LTEA_HepaRG_CCND1 was analyzed into 1 endpoint. This assay endpoint, LTEA_HepaRG_CCND1, was analyzed with bidirectional fitting relative to DMSO as the negative control and baseline of activity. Using a type of inducible reporter, measures of mRNA induction for gain or loss-of-signal activity can be used to understand regulation of transcription factor activity. To generalize the intended target to other relatable targets, this assay endpoint is annotated to the cell cycle intended target family, where the subfamily is Cell proliferation, survival, death.
A total of 1060 chemcials from the ToxCast library were tested in eight-point concentration-response experiments. Cell culture and cytotoxicity assays were conducted at Thermo Fisher Scientific's Custom Services facility (Madison, WI). A single lot of human HepaRG cells (Thermo Fisher Scientific, Frederick, MD) was used for the cell culture experiments. 96-well format collagen type I coated plates of human HepaRG cells were prepared using established methods. Briefly, cryopreserved HepaRG cells were thawed, plated at a density of approximately 100,000 cells/well in HepaRG Thaw, Plate, and General Purpose media (HPRG770, Thermo Fisher Scientific), and incubated for 48 hours. 0.5% DMSO was selected as vehicle control to balance the requisite need of DMSO in HepaRG cultures to maintain differentiation (for example, baseline metabolism, proportions of hepatocytes vs. cholangiocytes), while enabling further hepatic receptor pathway activation (for example, PXR and CAR) in response to chemical exposure. 48 hours after plating, the culture medium was replaced with HepaRG Serum-Free Incudtion Media. Cells were exposed to each test chemical in duplicate and maintained in CO2 incubators for another 48 hours. Chemical plates were thawed to room temperature and 200x concentrations of treatment groups were prepared. 8-point conentration-reponse curves were made with the highest exposure at 100 uM, followed by half-log dilutions, all in 0.5% DMSO. Each test plate contained variouse controls, induction positive controls (1mM phenobarbital), cytotoxicity positive controls ([…] aflatoxin B1), vehicle controls (0.5% DMSO), and total lysis controls (0.5% DMSO). Cell morphology images were taken using an Essen IncuCyte FLR automated microscope, with six 96-well plates imaged in about 24 minutes. Images were captured and exported and JPEG files. Spent culture media was transfered to black-well plates for the LDH assay, and remaining media was sorted at -80 C for later use. Cells were treated with RLT buffer and frozen until shipped for gene expression analysis. Total RNA was isolated from the cell suspension in 75 uL of Buffer RLT (Qiagen, Germantown, MD 20874) by Quintiles/Expression Analysis (Durham, NC) using a custom isolation procedure. Total RNA from each plate well was transferred to a preamplification plate. Fluidigm's 96.96 Dynamic ArrayTM (Fluidigm, Amsterdam, the Netherlands) technology was used for gene expression analyses by quantitative reverse transcription polymerase chain reaction (qRT-PCR, performed by Quintiles/Expression Analysis, Durham, NC)89. Standard TaqManTM Assays (Applied Biosystems/ThermoFisher Scientific, Foster City, CA) were used to assess the expression of 93 genes selected based on their selectivity and sensitivity to important hepatic receptors known to be modulated by environmental chemicals; importance in human hepatocyte functionality; and hepatotoxicity. […]
In the case of `CCCOC(=O)c1ccc(C(=O)OCCC)nc1`, the outcome is reported as “inactive”. For `CCOC(=O)C(C)Oc1ccc(Oc2cnc3cc(Cl)ccc3n2)cc1` (stereo not given), the outcome was “inactive”. For `N[C@@H](Cc1cc(I)c(Oc2ccc(O)c(I)c2)c(I)c1)C(=O)O`, the outcome was “inactive”. In the case of `CCCCCOC(=O)COc1cc(N2C(=O)C3=C(CCCC3)C2=O)c(F)cc1Cl`, the outcome is reported as “inactive”. In the case of `COC(=O)c1ccccc1C(=O)O`, the outcome is reported as “inactive”. For `c1ccc2[nH]c(-c3cscn3)nc2c1`, the outcome was “inactive”. For `CCOC(=O)c1ccc(O)cc1`, the outcome was “inactive”. With `CCOC(=O)NCCOc1ccc(Oc2ccccc2)cc1` the outcome was “inactive”. With `CCSC(=O)N(CC(C)C)CC(C)C` the outcome was “inactive”. `S=C([S-])NCCNC(=S)[S-].[Mn+2]` was tested, and the AC50 was 0.485 µM (active). In the case of `CCCCCCC(C)OC(=O)COc1nc(F)c(Cl)c(N)c1Cl` (stereo not given), the outcome is reported as “inactive”. For `CCCCC(CC)COC(=O)c1ccccc1C(=O)O` (stereo not given), the outcome was “inactive”. With `C#C[C@]1(O)CC[C@H]2[C@@H]3CCC4=CC(=O)CC[C@@H]4[C@H]3CC[C@@]21CC` the outcome was “inactive”. With `CCN(CC)C(=O)c1cccc(C)c1` the outcome was “inactive”. `CCCCOC(=O)C(C)Oc1ccc(Oc2ccc(C(F)(F)F)cn2)cc1` (stereo not given) was tested, and the outcome was “inactive”. With `CCCN(CCC)C(=O)SCC` the outcome was “inactive”. `N#CSCSc1nc2ccccc2s1` was tested, and the outcome was “inactive”. In the case of `COC(=O)CSc1cc(N=c2sc(=O)n3n2CCCC3)c(F)cc1Cl`, the outcome is reported as “inactive”. In the case of `c1ccc(Nc2ccccc2)cc1`, the outcome is reported as “inactive”. In the case of `CC(C)(c1ccc(O)cc1)c1ccc(O)cc1`, the outcome is reported as “inactive”. In the case of `CC(C)(C)[C@@H](O)[C@@H](Cc1ccc(Cl)cc1)n1cncn1`, the outcome is reported as “inactive”. In the case of `CCCCC(CC)CN1C(=O)C2C3C=CC(C3)C2C1=O` (stereo not given), the outcome is reported as “inactive”. With `CCCCOC(=O)[C@@H](C)Oc1ccc(Oc2ccc(C(F)(F)F)cn2)cc1` the outcome was “inactive”. With `CC(=O)[C@H]1CC[C@H]2[C@@H]3CCC4=CC(=O)CC[C@]4(C)[C@H]3CC[C@]12C` the outcome was “inactive”. `Cc1nn(C)c(Oc2ccccc2)c1C=NOCc1ccc(C(=O)OC(C)(C)C)cc1` was tested, and the AC50 was 83.9 µM (active). With `CN(C)C(=O)Nc1ccc(Cl)c(Cl)c1` the AC50 was 50 µM (active). For `CCC(C)OC(=O)N1CCCCC1CCO` (stereo not given), the outcome was “inactive”. In the case of `CCCN(CCC)c1c([N+](=O)[O-])cc(C(F)(F)F)c(N)c1[N+](=O)[O-]`, the outcome is reported as “inactive”. With `OB(O)O` the outcome was “inactive”. For `CCCOC(=O)NCCCN(C)C`, the outcome was “inactive”. With `O=C(O)C1(C(=O)Nc2ccc(Cl)cc2Cl)CC1` the AC50 was 83.3 µM (active). For `CCNc1nc(N)nc(Cl)n1`, the outcome was “inactive”. With `CCN(Cc1c(F)cccc1Cl)c1c([N+](=O)[O-])cc(C(F)(F)F)cc1[N+](=O)[O-]` the outcome was “inactive”. With `CCOC(=O)C(C)Oc1ccc(Oc2nc3ccc(Cl)cc3o2)cc1` (stereo not given) the outcome was “inactive”. For `CC1(C)C(C=C(Cl)Cl)C1C(=O)OCc1cccc(Oc2ccccc2)c1` (stereo not given), the outcome was “inactive”. `CCCCOCCOCCOCc1cc2c(cc1CCC)OCO2` was tested, and the outcome was “inactive”. For `O=C(Nc1ccc([N+](=O)[O-])cc1Cl)c1cc(Cl)ccc1O`, the AC50 was 3.16 µM (active). For `COCCO`, the outcome was “inactive”. `O=C(c1ccc(O)cc1O)c1ccc(O)cc1O` was tested, and the outcome was “inactive”. For `O=C(c1ccccc1)C1CCCCC1`, the outcome was “inactive”.
